Drawing on PubChem BioAssay (EPA / NIEHS), this text covers outcome and AC50 for 25 molecules.

Inconclusive results are not listed. Activity calls are given as the source filed them. Rule for the calls: active = hit-call score of the fitted dose curve at least 0.9, where 1 is the maximum; inconclusive = response in the unintended direction; inactive = score below 0.9.

Test [1] concerns the target Retinoic acid receptor RXR-alpha (Homo sapiens) (UniProt P19793). In words: ATG_RXRa_TRANS: Attagene TRANS-FACTORIAL HepG2 Assay for human Retinoid X Receptor alpha (RXRa) (AID 2283012). An outline of the steps:
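Cells (HepG2) carried transiently transfected GAL4-responsive reporter units. Following a 24 h chemical incubation, reporter mRNA induction was read via RT-PCR fragment analysis; DMSO served as negative control and baseline.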

In test [2] the target is human Retinoid X Receptor beta (RXRb), RXRB (gene 6257) (UniProt P28702). In words: ATG_RXRb_TRANS: Attagene TRANS-FACTORIAL HepG2 Assay for human Retinoid X Receptor beta (RXRb) (AID 2283013). An outline of the steps:
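Multiplexed TRANS reporter assay in HepG2; 24 h dosing; reporter mRNA by RT-PCR/CE fluorescence; gain-of-signal relative to DMSO.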

For test [3], the target named is human Thyroid Receptor alpha (THRa1), THRA (gene 7067) (UniProt P10827). In words: ATG_THRa1_TRANS: Attagene TRANS-FACTORIAL HepG2 Assay for human Thyroid Receptor alpha (THRa1) (AID 2283014). An outline of the steps:
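First, HepG2 cells receive multiple GAL4-UAS reporter units and the chimeric receptor. They are then dosed for 24 h, after which RNA is reverse-transcribed, amplified, labelled, HpaI-cut and sized by capillary electrophoresis; gain relative to DMSO is scored.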

For test [4], the target named is human Vitamin D Receptor (VDR), VDR (gene 7421) (UniProt P11473). Kind of test: ATG_VDR_TRANS: Attagene TRANS-FACTORIAL HepG2 Assay for human Vitamin D Receptor (VDR) (AID 2283022). An outline of the steps:
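Fluorescence of labelled reporter cDNA fragments, resolved by capillary electrophoresis, gives mRNA induction after 24 h treatment of HepG2 cells carrying transfected Gal4-fusion reporter units. Activity is fitted in the positive direction with DMSO as baseline.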

human Vitamin D Receptor (VDR), VDR (gene 7421), sequence (P11473 whole entry, looked up, the tested form may be a part): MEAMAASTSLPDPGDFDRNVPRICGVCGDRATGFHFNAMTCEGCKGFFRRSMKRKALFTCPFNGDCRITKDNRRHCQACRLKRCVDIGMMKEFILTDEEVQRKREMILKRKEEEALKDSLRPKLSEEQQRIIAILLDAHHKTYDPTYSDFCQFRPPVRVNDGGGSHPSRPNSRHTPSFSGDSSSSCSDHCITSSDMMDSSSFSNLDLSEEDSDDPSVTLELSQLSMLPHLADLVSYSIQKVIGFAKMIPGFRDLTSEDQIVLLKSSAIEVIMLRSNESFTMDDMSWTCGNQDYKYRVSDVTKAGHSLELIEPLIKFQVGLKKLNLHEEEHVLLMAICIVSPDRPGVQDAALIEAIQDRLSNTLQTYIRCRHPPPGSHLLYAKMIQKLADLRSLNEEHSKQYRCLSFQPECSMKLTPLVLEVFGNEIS
Retinoic acid receptor RXR-alpha (Homo sapiens), sequence (P19793 whole entry, looked up, the tested form may be a part): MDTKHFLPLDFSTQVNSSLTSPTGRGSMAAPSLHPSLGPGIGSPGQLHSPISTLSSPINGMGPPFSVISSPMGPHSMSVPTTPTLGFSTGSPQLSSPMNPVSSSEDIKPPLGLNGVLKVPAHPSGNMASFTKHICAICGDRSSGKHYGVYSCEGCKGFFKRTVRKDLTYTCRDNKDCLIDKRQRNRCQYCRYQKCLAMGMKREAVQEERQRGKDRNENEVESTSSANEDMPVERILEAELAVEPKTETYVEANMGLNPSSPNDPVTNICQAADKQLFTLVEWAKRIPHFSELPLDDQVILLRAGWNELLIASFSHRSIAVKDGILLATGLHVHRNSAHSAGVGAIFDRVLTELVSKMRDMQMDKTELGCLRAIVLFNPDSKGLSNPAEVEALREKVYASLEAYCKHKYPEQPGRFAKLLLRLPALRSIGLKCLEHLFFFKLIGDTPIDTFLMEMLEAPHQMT
human Thyroid Receptor alpha (THRa1), THRA (gene 7067), sequence (P10827 whole entry, looked up, the tested form may be a part): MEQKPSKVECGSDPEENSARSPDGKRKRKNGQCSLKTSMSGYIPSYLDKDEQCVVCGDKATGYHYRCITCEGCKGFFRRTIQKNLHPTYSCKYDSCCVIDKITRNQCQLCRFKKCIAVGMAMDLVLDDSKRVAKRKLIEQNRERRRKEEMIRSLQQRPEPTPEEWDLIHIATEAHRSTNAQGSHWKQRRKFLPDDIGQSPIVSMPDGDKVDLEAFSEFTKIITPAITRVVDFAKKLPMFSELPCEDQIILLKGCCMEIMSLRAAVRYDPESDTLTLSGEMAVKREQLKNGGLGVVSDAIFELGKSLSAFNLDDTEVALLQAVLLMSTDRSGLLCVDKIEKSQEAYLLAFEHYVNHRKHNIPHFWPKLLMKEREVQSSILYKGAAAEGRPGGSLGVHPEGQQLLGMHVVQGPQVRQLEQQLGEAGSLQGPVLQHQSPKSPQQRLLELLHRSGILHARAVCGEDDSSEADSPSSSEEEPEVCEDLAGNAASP
human Retinoid X Receptor beta (RXRb), RXRB (gene 6257), sequence (P28702 whole entry, looked up): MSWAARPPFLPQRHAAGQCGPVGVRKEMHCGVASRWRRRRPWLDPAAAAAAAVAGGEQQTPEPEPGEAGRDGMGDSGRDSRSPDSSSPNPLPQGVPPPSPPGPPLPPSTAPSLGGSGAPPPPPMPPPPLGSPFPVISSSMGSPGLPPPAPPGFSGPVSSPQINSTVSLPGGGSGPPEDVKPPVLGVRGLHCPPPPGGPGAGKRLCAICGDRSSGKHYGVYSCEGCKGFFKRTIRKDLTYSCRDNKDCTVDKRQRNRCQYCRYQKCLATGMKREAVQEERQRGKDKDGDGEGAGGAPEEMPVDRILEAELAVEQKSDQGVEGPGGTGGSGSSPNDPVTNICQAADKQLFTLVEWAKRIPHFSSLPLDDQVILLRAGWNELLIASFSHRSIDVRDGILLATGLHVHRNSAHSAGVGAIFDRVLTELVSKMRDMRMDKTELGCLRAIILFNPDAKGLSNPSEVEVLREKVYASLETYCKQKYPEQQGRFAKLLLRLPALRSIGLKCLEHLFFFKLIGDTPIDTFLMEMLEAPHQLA

Turning to `C1=CCCC1`, the molecule was classed as inactive in test [1], in test [2], in test [3] and in test [4].

For `Cc1ccc(C(C)c2ccc(C)c(C)c2)cc1C`, the molecule was called inactive in test [1], in test [2], in test [3] and in test [4].

`O=C1CCCCCN1SSN1CCCCCC1=O`: the molecule was called inactive in test [1], in test [2], in test [3] and in test [4].

With `CC(=O)CC(N)=O`, the outcome in test [1], in test [2] and in test [4] was inactive.

For `ON(Cc1ccccc1)Cc1ccccc1`, the result in test [1], in test [2], in test [3] and in test [4] was inactive.

`CCOC(=O)Cc1cccc2ccccc12`: the result in test [1], in test [3] and in test [4] was inactive. For the same molecule, in test [2], the AC50 – broadly, the concentration at which the activity in the assay is half-maximal – was 89.4 µM (active).

In the case of `O=C1Nc2ccccc2C1(c1ccc(O)cc1)c1ccc(O)cc1`, the molecule was classed as inactive in test [1], in test [2] and in test [4].

With `Cc1cc(=O)n(-c2ccccc2)n1C`, the molecule was classed as inactive in test [1], in test [2], in test [3] and in test [4].

As for `CC(C)(C)C(=O)C=Cc1ccc(Cl)cc1`, the molecule was classed as inactive in test [1], in test [3] and in test [4]. Further, in test [2], the concentration at half-maximal activity (AC50) is 24.4 µM (active).

With `Cc1ccc2oc(=O)ccc2c1`, the outcome in test [1], in test [2], in test [3] and in test [4] was inactive.

Consider `CC(=O)C=CC1C(C)=CCC(C)C1(C)C` (centres undefined), for which the result in test [1], in test [3] and in test [4] was inactive. Further, the AC50 in test [2] is 68.5 µM (active).

As to `C=CC(=O)OCCOC(=O)C=C`, the result in test [1], in test [2] and in test [4] was inactive. Moreover, the AC50 in test [3] was 26.9 µM (active).

For `C=CC(C)(CCC=C(C)C)OC(=O)C(C)C` (centres undefined), the result in test [1], in test [3] and in test [4] was inactive. In test [2], the concentration at half-maximal activity (AC50) is 57.4 µM (active).

For `CC(C)(C)c1ccc(OC(=O)c2ccccc2O)cc1`, the molecule was classed as inactive in test [1] and in test [4]. Besides, the AC50 in test [2] was 177 µM (active).

As to `C=CC(C)(CCC=C(C)C)OC(=O)CC(C)C` (centres undefined), the molecule was called inactive in test [1], in test [3] and in test [4]. Besides, the AC50 in test [2] is 30.5 µM (active).

With `CN(C)c1ccc(C(=N)c2ccc(N(C)C)cc2)cc1`, the molecule was classed as inactive in test [1], in test [2] and in test [3]. The concentration at half-maximal activity (AC50) in test [4] is 156 µM (active).

As for `Nc1ccc(N=Nc2ccccc2)c(N)n1`, the outcome in test [1], in test [2] and in test [4] was inactive.

Consider `Cc1cc(C)c(C)c(O)c1`, for which the call in test [1], in test [2], in test [3] and in test [4] was inactive.

For the molecule `CCCOC(=O)CCCCC(=O)OCCC`, the molecule was classed as inactive in test [1], in test [2] and in test [4].

On to `O=c1cc(-c2ccccc2)oc2ccccc12`, for which the call in test [1], in test [2], in test [3] and in test [4] was inactive.

Take `CC(=O)[C@@]1(O)CC[C@H]2[C@@H]3C[C@H](C)C4=CC(=O)C=C[C@]4(C)[C@@]3(F)[C@@H](O)C[C@@]21C`: the result in test [1], in test [2], in test [3] and in test [4] was inactive.

Take `O=C(O)CCCCCCCCCC(=O)O`: the result in test [1], in test [2], in test [3] and in test [4] was inactive.

With `CN(C)c1ccc(N=Nc2ccccc2C(=O)O)cc1`, the call in test [1], in test [2] and in test [4] was inactive.

With `COC(=O)c1c(C)cc(O)c(C)c1O`, the call in test [1], in test [2], in test [3] and in test [4] was inactive.

Consider `CC1(C)O[C@@H]2C[C@H]3[C@@H]4C[C@H](F)C5=CC(=O)CC[C@]5(C)[C@H]4[C@@H](O)C[C@]3(C)[C@]2(C(=O)CO)O1`, for which the outcome in test [1], in test [3] and in test [4] was inactive. Besides, the concentration at half-maximal activity (AC50) in test [2] was 31.8 µM (active).
